Reference: PubChem BioAssay (NCI)
The panel holds about 79,000 compounds, 15% with a hit somewhere; the sample as a whole holds those more often. Unmarked numbers belong to inactive results. The source made the active and inactive calls. No stated cut-off is given here; in the data, active means growth inhibition above about 70%; inactive means the rest.

Columns and labels:
[1] = NCI Yeast Anticancer Drug Screen. Data for the rad50 strain (AID 155);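 further: 0% = growth of vehicle-only cultures of the same strain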; details: S. cerevisiae rad50 strain growth inhibition, hits give high values
Summary of the method: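 Cells are treated with compound, grown, and their growth is then scored against vehicle-only cultures of the same repair-deficient yeast strain.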

[2] = NCI Yeast Anticancer Drug Screen. Data for the mec2-1 strain (AID 157); details: S. cerevisiae mec2-1 strain, hits give high values
Summary of the method: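 Using mec2-1 yeast: add compound, measure growth, express inhibition versus vehicle-treated cultures.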

[3] = NCI Yeast Anticancer Drug Screen. Data for the sgs1 mgt1 strain (AID 161);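 further: 0% = growth of cultures given vehicle only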; details: S. cerevisiae sgs1 mgt1 strain, hits give high values
Summary of the method: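 Percent growth inhibition was derived by comparing compound-exposed mutant yeast with vehicle-exposed cultures. The strain carries alterations in DNA damage repair.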

[4] = NCI Yeast Anticancer Drug Screen. Data for the cln2 rad14 strain (AID 165);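 further: 0% = growth equal to vehicle treated cultures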; details: S. cerevisiae cln2 rad14 strain, hits give high values
Summary of the method: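 Yeast strain cln2 rad14, bearing defects in cell cycle control and DNA repair, serves as the test system; values reflect growth inhibition compared with vehicle.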

[5] = NCI Yeast Anticancer Drug Screen. Data for the bub3 strain (AID 167); details: S. cerevisiae bub3 mutant strain, hits give high values
Summary of the method: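 Part of a panel of yeast mutants defective in DNA damage repair or cell cycle regulation. Each strain is grown with compound, and inhibition is calculated relative to solvent-treated cultures.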

[6] = NCI Yeast Anticancer Drug Screen. Data for the mlh1 rad18 strain (AID 175); details: S. cerevisiae mlh1 rad18 strain growth inhibition, hits give high values
Summary of the method: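 Steps: expose repair-defective yeast to compound; measure growth; express inhibition against vehicle-treated controls.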

[7] = at 5.0 µM (retest, dose inferred, filed as 0.5)
[8] = at 50.0 µM (retest, dose inferred, filed as 5.0)

| Compound | growth inhibition [1, 7] | growth inhibition [1, 8] | growth inhibition ([1]; at 50.0 µM) | growth inhibition [2, 7] | growth inhibition [2, 8] | growth inhibition ([2]; at 50.0 µM) | growth inhibition [3, 7] | growth inhibition [3, 8] | growth inhibition ([3]; at 50.0 µM) | growth inhibition [4, 7] | growth inhibition [4, 8] | growth inhibition ([4]; at 50.0 µM) | growth inhibition [5, 7] | growth inhibition [5, 8] | growth inhibition ([5]; at 50.0 µM) | growth inhibition [6, 7] | growth inhibition [6, 8] | growth inhibition ([6]; at 50.0 µM) |
| --- | --- | --- | --- | --- | --- | --- | --- | --- | --- | --- | --- | --- | --- | --- | --- | --- | --- | --- |
| Cc1cccc(Cl)c1NC(=O)/C=C/c1ccccc1 | 41% | 44% | -22.1% | 44% | 44% | -6.05% | -1% | 23% | 1.1% | 29% | 6% | -1.6% | 27% | 39% | 8.6% | 35% | 48% | -6.65% |
| FC(F)(F)c1[nH]nc(-c2cccs2)c1N=NN1CCOCC1 | 98% (active) | 98% (active) | 98% (active) | 100% (active) | 99% (active) | 99.2% (active) | 100% (active) | 99% (active) | 97.2% (active) | 99% (active) | 99% (active) | 98.6% (active) | 100% (active) | 99% (active) | 98.6% (active) | 100% (active) | 99% (active) | 98% (active) |
| COc1ccc(C2=NN(c3ccccc3)C[N+](c3ccc(OC)cc3)=N2)cc1 | 22% | 72% (active) | 96.5% (active) | -7% | 51% | 97.5% (active) | 9% | 48% | 97.7% (active) | 10% | 96% (active) | 96.4% (active) | -10% | 99% (active) | 97.7% (active) | 6% | 84% (active) | 96.8% (active) |
| CCCCCC(Oc1ccc(Cl)cc1)C(=O)O (stereo not given) | 2% | 84% (active) | 81.7% (active) | 2% | 83% (active) | 58.5% | 3% | 85% (active) | 80.2% (active) | -1% | 87% (active) | 75.5% (active) | 7% | 87% (active) | 71.5% (active) | -15% | 89% (active) | 83.2% (active) |
| Cc1ccc2nc(-c3ccc(N)cc3)sc2c1 | 9% | 42% | 75% (active) | -2% | 8% | 34.5% | -2% | 7% | 43.9% | -8% | -6% | 15% | 14% | 68% | 72.5% (active) | -1% | 19% | 41.3% |
